Experimental data from PubChem BioAssay (NCI).
This is part of a sample that, as a whole, favours compounds with a hit. Of some 83,000 tested, about 20% had one in any assay.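 Note: values are percent growth. 100 is the growth of untreated cells, values between 100 and 0 indicate rising inhibition; between -100 and 0 indicates cell death.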 Values without a mark were called inactive. Calls of active or inactive are those of the source. Rule for the calls: active = growth percent below 10; inactive = the rest.

Key:
Assay in all cases: NCI-60 one-dose screen, 48 h (100 = growth as untreated, 0 = no growth, -100 = all killed)
Conditions in all cases: 10 µM unless noted
SR leukemia = test system: SR leukemia
RPMI-8226 leukemia = test system: RPMI-8226 leukemia
OVCAR-8 ovarian = test system: OVCAR-8 ovarian
OVCAR-5 ovarian = test system: OVCAR-5 ovarian
OVCAR-4 ovarian = test system: OVCAR-4 ovarian
SK-OV-3 ovarian = test system: SK-OV-3 ovarian
IGROV1 ovarian = test system: IGROV1 ovarian
OVCAR-3 ovarian = test system: OVCAR-3 ovarian
HS 578T breast = test system: HS 578T breast
NCI/ADR-RES ovarian = test system: NCI/ADR-RES ovarian
T-47D breast = test system: T-47D breast
BT-549 breast = test system: BT-549 breast
MDA-MB-435 melanoma = test system: MDA-MB-435 melanoma
SW-620 colon = test system: SW-620 colon
MCF7 breast = test system: MCF7 breast
HCT-116 colon = test system: HCT-116 colon
HCC-2998 colon = test system: HCC-2998 colon
KM12 colon = test system: KM12 colon

Row | SMILES | growth (SR leukemia) | growth (RPMI-8226 leukemia) | growth (OVCAR-8 ovarian) | growth (OVCAR-5 ovarian) | growth (OVCAR-4 ovarian) | growth (SK-OV-3 ovarian) | growth (IGROV1 ovarian) | growth (OVCAR-3 ovarian) | growth (HS 578T breast) | growth (NCI/ADR-RES ovarian) | growth (T-47D breast) | growth (BT-549 breast) | growth (MDA-MB-435 melanoma) | growth (SW-620 colon) | growth (MCF7 breast) | growth (HCT-116 colon) | growth (HCC-2998 colon) | growth (KM12 colon)
1 | CC(SC(C)C(=O)N/N=C/c1cccc(Cl)c1)C(=O)N/N=C\c1cccc(Cl)c1 (centres undefined) | 15.8% | 64.4% | 68.1% | 115% | -11.1% (active) | 90.5% | 70.3% | -30.2% (active) | 86% | 94.5% | 87.8% | 102% | 72.8% | 27.7% | 49.1% | 2.39% (active) | 96.5% | 71.7%
2 | Nc1c(Br)cc2c(c1Br)Cc1cc(Cl)ccc1-2 | 80% | 105% | 96.8% | 93.2% | 95.1% | 82.5% | 84.3% | 104% | 91.9% | 95.8% | 66% | 128% | 102% | 98.2% | 80.6% | 97.1% | 102% | 98.7%
3 | COc1cc(C2CC(c3ccccc3)=NN2C=O)ccc1Oc1nc2c(c(=O)n(C)c(=O)n2C)n1C (centres undefined) | 67.4% | 61.1% | 91.3% | 97.6% | 65.3% | 125% | 77.7% | 103% | 75.8% | 57.9% | 69.7% | 95.7% | 56.8% | 97.9% | 72.3% | 79.9% | 77.6% | 74.7%
4 | O=C(Nc1cccc(N=Cc2c(O)ccc3ccccc23)c1)c1ccccc1 | 101% | 94.6% | 93% | 108% | 88.1% | 90.4% | 101% | 103% | 97.4% | 103% | 85.2% | 85.3% | 101% | 98.6% | 86.3% | 93.9% | 102% | 95.6%
5 | COC(=O)[C@@H](Cc1c[nH]c2ccccc12)NC(=O)/C=C/c1ccccc1 | 18.4% | 14.3% | 25.2% | 36% | 63.1% | 2.1% (active) | 29.1% | -5.22% (active) | -13% (active) | 4.17% (active) | 32.2% | -0.499% (active) | -84.3% (active) | 27.5% | 19.6% | 16.8% | 66% | 27.3%
6 | COc1ccc(/C=C/C(=O)CCC(=O)O)cc1OC | 98.5% | 105% | 109% | 95.4% | 99% | 91% | 108% | 109% | 105% | 111% | 93.1% | 109% | 106% | 105% | 97.1% | 104% | 125% | 103%
7 | COc1cc2c(=O)n(CCCN(C)C)c3c4cc[nH]c4ncc3c2cc1OC | 15.7% | 22.2% | 27.8% | 71% | 34.7% | 42.8% | 45.2% | 49.1% | 65% | 89.4% | 63.9% | 72.5% | 51% | 24.9% | 15.5% | 16.8% | 55.7% | 19.2%
8 | COc1ccccc1/C=C/C(=O)CCC(=O)O | 89.1% | 98.8% | 105% | 104% | 104% | 98.5% | 110% | 107% | 96% | 107% | 93.1% | 113% | 108% | 107% | 102% | 101% | 114% | 114%
